Experimental findings from PubChem BioAssay (NCATS) are described below.

SMILES strings stand for the structures. Inconclusive results are not listed. Active and inactive are the calls of the source. Calls come from the whole dose curve; as a rule, active = well fitted inhibition curve with a large enough effect; inconclusive = small, poorly fitted or top-dose-only effect; inactive = no such curve, though single readings can be large or run the other way.
Potency is the fitted concentration of half-maximal effect.

A short description of the assay: S16 Schwann cell PMP22 intronic element firefly luciferase assay (AID 624032). Note: nearly all actives have a fitted effect of over 30% in size. The settings on record: S16 rat Schwann cells, PMP22 element FLuc, 24 h; series mostly up to 57.5 µM; activity change, negative = inhibition: at the top concentration. The source says:
Charcot-Marie-Tooth-Association [CMTA]
National Center for Advancing Translational Sciences [NCATS]
Charcot-Marie-Tooth (CMT) disease was first characterized by Jean-Martin Charcot and Pierre Marie in France and, independently, by Howard Henry Tooth in England in 1886. CMT is one of the most common inherited neurological diseases, affecting approximately 1 in 2,500 Americans. […] The most prevalent type of CMT is known as CMT1A and caused by a duplication of the PMP22 gene which leads to over-expression of this protein. PMP22 is a glycosylated intrinsic membrane protein accounting for 2-5% of the myelin protein content, and its over-expression results in demyelination and subsequently axonal loss.
A pair of cellular transcription-based assays was developed in the S16 rat Schwann cell lines (Hai, M., et al., 2002) stably transfected with orthogonal reporters - firefly luciferase (Fluc) and beta-lactamase (beta-Lac) - whose expression is driven by an intronic regulatory element of the PMP22 gene (Jones, E.A., et al., 2011) to recapitulate endogenous expression of PMP22. The current assay employs Fluc to report on PMP22 expression. A comprehensive library of approved drugs, the NCGC Pharmaceutical Collection (Huang, R., et al., 2011), was screened in the cross-validating platform of the orthogonal reporter assays to identify drug modulators inhibitory towards PMP22 expression.
A set of counter-screens was devised to address non-specific activity of the library. An ATP-dependent CellTiter-Glo assay (developed by Promega Corp) was utilized to control cell viability. In addition, biochemical Fluc enzyme assay was performed to assess direct inhibition of the Fluc enzymatic activity.
Hai, M., Muja, N., DeVries, G.H., Quarles, R.H. and Patel, P.I. Comparative analysis of Schwann cell lines as model systems for myelin gene transcription studies. J Neurosci Res, 2002. 69(4): pp 497-508
Huang, R., Southall, N., Wang, Y., Yasgar A., Shinn P., Jadhav, A. , Nguyen, D.-T. and Austin, C.P., The NCGC pharmaceutical collection: a comprehensive resource of clinically approved drugs enabling repurposing and chemical genomics. Sci Transl Med, 2011. 3(80): p. 80ps16.
S16 Schwann cell PMP22 intronic element firefly luciferase assay
The FLuc-expressing S16 cells were seeded in white solid 1536-well plates at between 500-750 cells/4uL in DMEM medium containing 10% FBS, w/o phenol red. After overnight incubation at 37 degree Celsius/5% C02, 23 nL of compounds or DMSO were delivered to each well using a pin tool, followed by 24h-incubation at 37 degree Celsius/5% C02. Then 4 uL ONE-Glo luminescent substrate mix (Promega) was added to each well. Luminescence was measured on a ViewLux plate reader (Perkin Elmer). The % activity was determined by normalizing to the average readings of PTC124 (a positive control) - treated cells relative to DMSO-treated cells (0% Activity). The concentration-effect curves were then classified based on curve quality (r2), response magnitude and degree of measured activity.
In the case of `NC1=NC(=O)N2CC12` (stereo unspecified), the “activity change, negative = inhibition” value was -31.6% (inactive).

In the case of `CCCN1CCC[C@H](c2cccc(O)c2)C1`, the “activity change, negative = inhibition” value is 27.5% (inactive).

Take `CCCCc1ccc(C(=O)O)nc1`: the “activity change, negative = inhibition” value was 18.6% (inactive).

Consider `CCCCCCCCCC(CC)c1ccc(S(=O)(=O)O)cc1` (stereo unspecified), for which the “activity change, negative = inhibition” value is -24.1% (inactive).

Take `CC(=O)[O][Hg][c]1ccccc1`: the Potency is 1.14 µM (active).

As for `C#CC1(O)CCC2C3CCC4=CC(=O)CCC4(C)C3CCC21C` (stereo unspecified), the “activity change, negative = inhibition” value is -12.6% (inactive).

With `Cc1cc(O)ccc1Cl`, the “activity change, negative = inhibition” value is -1.3% (inactive).

Turning to `c1ccc(C2(c3ccccc3)CC2C2=NCCN2)cc1` (stereo unspecified), the “activity change, negative = inhibition” value was -14.2% (inactive).

For the compound `O=C(O)COc1ccccc1`, the “activity change, negative = inhibition” value is 1.36% (inactive).

As to `O=C(O)C(Cl)Cl`, the “activity change, negative = inhibition” value is -0.661% (inactive).

For the compound `O=C(Nc1ccc(Oc2ccc(Cl)cc2)c(Cl)c1)c1cc(I)cc(I)c1O`, the Potency was 10.2 µM (active).

On to `C=CCN1CC[C@]23CCCCC2[C@H]1Cc1ccc(O)cc13` (stereo partly specified), for which the “activity change, negative = inhibition” value is -16.1% (inactive).

On to `CCCCCCCCCCCCCCCC[N+](C)(C)C`, for which the Potency is 8.09 µM (active).

As to `C1CCC(NC2CCCCC2)CC1`, the “activity change, negative = inhibition” value is 25.8% (inactive).

For `Cc1ccc(Cl)c(O)c1`, the “activity change, negative = inhibition” value is -7.03% (inactive).

`COC(=O)c1cncn1C(C)c1ccccc1` (stereo unspecified): the “activity change, negative = inhibition” value was -26.3% (inactive).

`NC(=O)CN1CC(O)CC1=O` (stereo unspecified): the “activity change, negative = inhibition” value was 16% (inactive).

Consider `CN(C)[C@@H]1C(=O)C(C(N)=O)=C(O)[C@@]2(O)C(=O)C3=C(O)c4c(O)cccc4[C@@](C)(O)[C@H]3[C@H](O)[C@@H]12`, for which the “activity change, negative = inhibition” value was -6.17% (inactive).

For the compound `CC(C)NC(C)Cc1ccc(I)cc1` (stereo unspecified), the “activity change, negative = inhibition” value was 7.25% (inactive).

Take `O=[N+]([O-])c1ccc([As](=O)(O)O)cc1`: the “activity change, negative = inhibition” value was 15.9% (inactive).

In the case of `COC(=O)[C@@H](N)CCCN=C(N)N[N+](=O)[O-]`, the “activity change, negative = inhibition” value is -28.9% (inactive).
